From PubChem BioAssay come the findings set out here.

The nature of experiment [1]: LFS_MB_1R medulloblastoma cell growth inhibition, synergistic combos for chromothripsis tumors, cisplatin or BGB combos (AID 1671452).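 Also: cells exposed for 96 hours before readout.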 As to conditions: LFS_MB_1R medulloblastoma cells, stronger effect = higher value.
Experiment [2] can be described thus: CRL2098 osteosarcoma cell growth inhibition, synergistic combos for chromothripsis tumors, BGB or cisplatin IC20 combos (AID 1671454).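 Also: cells exposed for 96 h before readout; 0% = vehicle DMSO and 100% = killing by high DMSO.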 To be noted: CRL2098 osteosarcoma cells, drug combinations, stronger effect = higher value.
Experiment [3] can be described thus: HD-MB03 medulloblastoma cell growth inhibition, synergistic combos for chromothripsis tumors, BGB or cisplatin IC20 combos (AID 1671455; in the data active = inhibition above about 83%;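 also: 0% = vehicle DMSO and 100% = high DMSO as cytotoxic control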). As to conditions: HD-MB03 medulloblastoma cells, stronger effect = higher value.
Experiment [4] is described as follows: UWB1.289 ovarian carcinoma cell growth inhibition, synergistic combos for chromothripsis tumors, BGB or cisplatin combos (AID 1671456).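 Also: cells exposed to compound for four days; 0% = vehicle DMSO and 100% = killing by high DMSO.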 As to conditions: UWB1.289 ovarian carcinoma cells, stronger effect = higher value.
Experiment [5] can be described thus: LFS_MB_2R medulloblastoma cell growth inhibition, synergistic combos for chromothripsis tumors, cisplatin combos (AID 1671457).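 Also: cells exposed to compound for four days before readout.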 As to conditions: LFS_MB_2R medulloblastoma cells, stronger effect = higher value.
A short description of experiment [6]: UWB1.289_BRCA1 ovarian cancer growth, cell-based, BGB or cisplatin combinations (AID 1671459). As to conditions: UWB1.289 BRCA1 ovarian carcinoma, drug combinations, stronger effect = higher value.
Experiment [7] is described as follows: human astrocyte viability loss, single and combined drugs, cytotoxicity control for chromothriptic childhood tumor combination screen, cell-based, BGB or cisplatin IC20 combos (AID 1671460).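 Also: cells exposed to compounds for 96 hours before viability readout; 0% = vehicle and 100% = killing control.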 As to conditions: Human astrocytes, drug combinations, stronger effect = higher value.
A short description of experiment [8]: growth inhibition of CRL1545 osteosarcoma cells, cell-based, cisplatin and BGB IC20 combos (AID 1671464).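 Also: cells exposed to compound for 96 hours before readout; 0% = vehicle DMSO and 100% = high DMSO killing control.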 To be noted: stronger effect = higher value.
Experiment [9] in a line: kinase inhibitors against Plasmodium liver-stage infection, cell-based, known kinase inhibitor set, luminescence, hepatoma host viability (AID 624392; call rule not given here;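 also: infected cells incubated roughly two days before readout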). To be noted: Plasmodium liver stage in hepatoma cells, luciferase luminescence, concentration not given here; liver cell % of control: measured here: host liver cell viability; parasite % of control: stronger effect = lower value.
A short description of experiment [10]: liver-stage malaria parasite growth inhibition, primary screen, cell-based, HepG2, luciferase luminescence, HepG2 viability (AID 624349; in the data active = parasite load remaining mostly below about 12%, no sharp cut-off; inactive = mostly above about 10%;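 also: 100% = mean of DMSO negative control wells on the same plate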). As to conditions: P. berghei liver stage in HepG2, luciferase luminescence, concentration not given here; parasite load remaining: stronger effect = lower value; viability: measured here: HepG2 viability without parasites.
The nature of experiment [11]: viability rescue of complex I mutant cybrids, primary screen, cell-based, galactose medium, ATP luminescence (AID 1645843;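 active = z-score of at least 1.8 in each of two replicates, scored against plate mean and spread of sample wells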;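 also: positive z means more ATP and so rescue of galactose-driven cybrid death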). To be noted: complex I mutant cybrid cells, 72 h, stronger effect = higher value.
Setting [12] is: measured here: combination with BGB IC40, at 0.05 µM.
[13] abbreviates: measured here: combination with cisplatin, at 0.5 µM.
Where [14] appears, read: measured here: combination with cisplatin, at 5 µM.
[15] abbreviates: measured here: combination with BGB at IC20, at 0.5 µM.
Setting [16] is: measured here: combination with cisplatin at IC20, at 0.5 µM.
Setting [17] is: measured here: combo with BGB at IC20, at 0.5 µM.
Setting [18] is: measured here: combo with cisplatin at IC20, at 0.5 µM.
Where [19] appears, read: measured here: inhibition with BGB combination, at 0.05 µM.
Setting [20] is: measured here: inhibition with cisplatin combination, at 0.05 µM.
The mark [21] stands for this setting: BGB combination, concentration series, at 5 µM.
Where [22] appears, read: cisplatin combination, concentration series, at 5 µM.
Where [23] appears, read: measured here: combo with BGB IC20, at 0.5 µM.
Where [24] appears, read: measured here: combo with cisplatin IC20, at 0.5 µM.
[25] abbreviates: measured here: with BGB IC20 combination, at 0.5 µM.
[26] abbreviates: measured here: with cisplatin IC20 combination, at 0.5 µM.

Several values for one entry are separate records, joined by “and”; a condition that tells them apart may be missing. Identical values can stand only once. Activity calls are given as the source filed them. Rule as the data show it, unless noted: active = inhibition above about 80%; inactive = the rest.

Turning to `Nc1ccc(-c2ccc3ncc4ccc(=O)n(-c5cccc(C(F)(F)F)c5)c4c3c2)cn1`, the inhibition – broadly, the drop in the measured response relative to a control, in per cent – is -12.4% (inactive) in [1] (at 0.5 µM); -33.9% in [1] (setting [12]); -17% in experiment [1] (setting [13]); 48.5% in experiment [1] (setting [14]); 47.4% (inactive) in experiment [2] (at 0.5 µM); 49.5% in [2] (setting [15]). Also, the inhibition was 49.4% in [2] (setting [16]); 39.9% (inactive) in experiment [3] (at 0.5 µM); 13.5% in experiment [3] (setting [17]); 69.9% in experiment [3] (setting [18]); 49.8% (inactive) in experiment [4] (at 0.5 µM); -0.684% in [4] (setting [19]). The inhibition was 1.16% in [4] (setting [20]); 2.91% (inactive) in experiment [5] (at 0.5 µM); 17.6% in [5] (setting [13]); 76.8% in experiment [5] (setting [14]); 98.8% in experiment [6] (setting [21]); 52.1% (inactive) in experiment [6] (at 0.5 µM). Besides, the inhibition in [6] (setting [22]) was 104%; in experiment [7] (at 0.5 µM), 76.8% (inactive); in experiment [7] (setting [23]), 71%; in experiment [7] (setting [24]), 77.3%; in experiment [8] (at 0.5 µM) it was 79.5% (inactive); in experiment [8] (setting [25]), 69.2%. The inhibition in experiment [8] (setting [26]) is 84.4%; in experiment [8] (single agent, at 0.05 µM) it was -3.59%; in experiment [8] (single agent, at 5 µM) it was 98.4%.
As to `NC(=O)c1ccc(N(C(N)=O)c2c(F)cccc2F)nc1-c1ccc(F)cc1F`, in experiment [9], the liver cell % of control was 98.2% and 93.2% and 92%; the parasite % of control is 55.7% (inactive) and 44.1% (inactive) and 51.8% (inactive).
Take `Cc1ccc(O)c(C(CCN(C(C)C)C(C)C)c2ccccc2)c1` (stereo unspecified): in experiment [10], the parasite load remaining was 53.2% (inactive) and the viability (usually the share of living cells, or the viability signal relative to a control) is 96.6%. In addition, in experiment [11], the z-score was -0.5 (inactive).
Take `O=c1cc(N2CCOCC2)oc2c(-c3cccc4c3sc3ccccc34)cccc12`: the inhibition in experiment [1] (at 0.5 µM) is -39.7% (inactive); in [1] (setting [12]), -46.9%; in experiment [1] (setting [13]), -75.1%; in experiment [1] (setting [14]), -3.55%; in [2] (at 0.5 µM), -62.4% (inactive); in experiment [2] (setting [15]), -46.6%. For the same compound, the inhibition in [2] (setting [16]) is -92%; in experiment [3] (at 0.5 µM), 0.79% (inactive); in experiment [3] (setting [17]) it was -1.46%; in experiment [3] (setting [18]) it was 11.5%; in [4] (at 0.5 µM) it was -12.2% (inactive); in experiment [4] (setting [19]), -24%. For the same compound, the inhibition in experiment [4] (setting [20]) was -24.1%; in [5] (at 0.5 µM), -22.4% (inactive); in experiment [5] (setting [13]), -18.6%; in [5] (setting [14]), -3.32%; in experiment [6] (setting [21]), 44.6%; in experiment [6] (at 0.5 µM) it was -11.7% (inactive). Also, the inhibition in [6] (setting [22]) is 12.1%; in [7] (at 0.5 µM), 9.11% (inactive); in experiment [7] (setting [23]) it was 7.86%; in experiment [7] (setting [24]), 13%; in [8] (at 0.5 µM), 17.1% (inactive); in [8] (setting [25]), -25.4%. Besides, the inhibition is 37.3% in [8] (setting [26]); -18.4% in experiment [8] (single agent, at 0.05 µM); -71.2% in [8] (single agent, at 5 µM).
`CC(=O)Nc1nc(C)c(-c2ccc(Cl)c(S(=O)(=O)NCCO)c2)s1`: the inhibition in experiment [1] (at 0.5 µM) was 1.54% (inactive); in [1] (setting [12]) it was -12.3%; in experiment [1] (setting [13]) it was 15.7%; in experiment [1] (setting [14]), 14.2%; in [2] (at 0.5 µM) it was 17% (inactive); in experiment [2] (setting [15]) it was 5.45%. Further, the inhibition was 52.4% in experiment [2] (setting [16]); 14.3% (inactive) in experiment [3] (at 0.5 µM); 17.8% in experiment [3] (setting [17]); 10.3% in experiment [3] (setting [18]); 10.9% (inactive) in [4] (at 0.5 µM); 10.4% in experiment [4] (setting [19]). The inhibition in experiment [4] (setting [20]) is 1.8%; in experiment [5] (at 0.5 µM), 9.32% (inactive); in experiment [5] (setting [13]), 10.4%; in experiment [5] (setting [14]) it was 43.2%; in [6] (setting [21]), 22.7%; in experiment [6] (at 0.5 µM), 6.36% (inactive). The inhibition in experiment [6] (setting [22]) is 12.2%; in [7] (at 0.5 µM), 23.1% (inactive); in experiment [7] (setting [23]), 23.7%; in [7] (setting [24]) it was 25.1%; in experiment [8] (at 0.5 µM), -8.22% (inactive); in experiment [8] (setting [25]), -13.7%. Besides, the inhibition is -7.2% in experiment [8] (setting [26]); -0.058% in experiment [8] (single agent, at 0.05 µM); 1.73% in experiment [8] (single agent, at 5 µM).
